Results on 40 molecules are retold here after PubChem BioAssay (NCI).

The panel holds about 83,000 compounds, 20% with a hit somewhere; the sample as a whole holds those more often.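 96-well plates, one dose, 48 hours. Percent growth reported; active if below 10.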 Active and inactive are the calls of the source.

The assay relates to A498 renal. In words: NCI-60 one-dose screen, 48 h (100 = growth as untreated, 0 = no growth, -100 = all killed). The note with it: 10 µM unless noted. The method, then: Growth inhibition of the A498 human tumor cell line is measured as a screen for anti-cancer activity. Cells are grown in 96 well plates and exposed to the test compound for 48 hours. Compounds are tested at a single concentration, which is 10^-5 M for most compounds. The reported endpoint is percent growth (GI% or GIPRCNT), where numbers from 0 - 100% represent growth inhibition, and numbers from -100% - 0 represent cell death. For example, a value of 40 represents 60% growth inhibition. A value of 0 means no net growth occurred over the course of the experiment. A value of -40 indicates 40% of cells at the beginning of the experiment died by the end of the experiment. A value of -100 means all cells are dead at the end of the experiment.
NCI-60 Human Tumor Cell Lines Screen was performed using the standard one-dose NCI protocol, which is described in more detail at https://dtp.cancer.gov/discovery_development/nci-60/default.htm.
Compounds with GIPRCNT values below 10 were considered active. Activity score was based on GIPRCNT using the following formula: […]
Score is 0 for GIPRCNT values of 100 or above, 50 for GIPRCNT values of 0, and 100 for GIPRCNT values of -100.
With `COc1ccc(-c2cn3c(ccc4ccccc43)n2)cc1`, the growth is 116% (inactive).

As to `CN1CCCCC1CCN1c2ccccc2Sc2ccc(Br)cc21` (stereo not given), the growth is 66.7% (inactive).

Turning to `C=C1CC2(OC1=O)C(=O)Nc1ccccc12` (stereo not given), the growth is 72.8% (inactive).

Turning to `CC1CN(C(C)C)C(=S)N(c2ccccc2)C1=O` (stereo not given), the growth is 101% (inactive).

Take `O=C1Nc2ccccc2/C1=C/C(=N/c1nnc(-c2ccc(Cl)cc2)s1)c1ccccc1`: the growth is 104% (inactive).

Consider `Cc1ccc(-c2nc(/C=N/Nc3cc(C)nc4ccc(Cl)cc34)c(C)o2)cc1`, for which the growth is 67.6% (inactive).

With `Nc1nc2c(c3ncccc13)C(c1cccc(Br)c1)Cc1ncccc1-2` (stereo not given), the growth was -14.9% (active).

Regarding `CCN(CC)CC(O)CNc1c2ccc([N+](=O)[O-])cc2nc2cc(OC)c(OC)cc12` (stereo not given), the growth was -52.9% (active).

For the molecule `Cc1ccc(C2CC3c4ccccc4C2C2CCCCN32)cc1` (stereo not given), the growth is 139% (inactive).

For `O=S(=O)(Nc1ccc(Cl)cc1Cl)c1ccc(-c2cnc(C3CC3)o2)cc1`, the growth was -21% (active).

Turning to `Nc1cc(O)cc2cccnc12`, the growth was 118% (inactive).

As for `Clc1ccc(-c2nnc(COc3ccccc3Cl)o2)cc1`, the growth is 98.7% (inactive).

As for `CCOC(=O)c1c2c(n3ccc(NC(=O)CCN4CCCCC4)cc13)C(=O)c1ncccc1C2=O`, the growth is 58.5% (inactive).

For the molecule `CCCCCCCCCCCCCCCCCCSC1=CC(=O)C(OC)=C(OC)C1=O`, the growth was 97.1% (inactive).

Take `COc1ccc(C(=O)/C=C/c2cc3ccccc3[nH]c2=O)cc1`: the growth is 47.4% (inactive).

Regarding `CC/C=C\C[C@H](F)C/C=C1/C(=O)C=C[C@@H]1C/C=C\CCCC(=O)OC`, the growth was 84.8% (inactive).

Take `COC(=O)[C@H](C(C)C)n1c(=O)c2cc(OC)c(OC)cc2c2cnc3[nH]ccc3c21`: the growth is -40.3% (active).

Consider `COc1ccc(S(=O)(=O)NCCNc2nccc(-c3c(-c4cccc([N+](=O)[O-])c4)nc4sccn34)n2)cc1`, for which the growth was 63.7% (inactive).

Turning to `COc1cc(-c2c3sc(=O)[nH]c3nc3c2c(=O)[nH]n3C(C)C)cc2c1OCO2`, the growth was 67.1% (inactive).

On to `CC(=O)C1=C(O)C=C2Oc3c(C(=O)/C=C/c4cc(Cl)cc(Cl)c4)c(O)c(C)c(O)c3[C@]2(C)C1=O`, for which the growth is -57.7% (active).

With `CCCCCCCCCCCCCC(=O)C(C)N` (stereo not given), the growth is 11.3% (inactive).

In the case of `O=[N+]([O-])c1cccc(C2CC(c3ccccc3)=Nc3ccccc3S2)c1` (stereo not given), the growth is 96.3% (inactive).

Turning to `O=C1Nc2c(ccc(Cl)c2Cl)/C1=C/c1cc(Br)c(O)c(Br)c1`, the growth was 48.9% (inactive).

As to `CC(C)n1cc2c(N)ncnc2n1`, the growth is 126% (inactive).

`Brc1cccc(-c2nc(-c3ccc4c(c3)OCCO4)co2)c1`: the growth was 23.5% [25 µM] (inactive).

Take `Cn1cc(-c2nc(-c3c[nH]c4ccccc34)cs2)c2cccnc21`: the growth is -0.249% (active).

For the molecule `COc1cc(NCCCCCN=C(N)NC(N)=NC(C)C)c2ncccc2c1`, the growth was 110% (inactive).

In the case of `O=C1C[C@H](Sc2nc(-c3ccc(F)cc3)cc(C(F)(F)F)n2)[C@H]2CO[C@@H]1O2`, the growth was 105% (inactive).

Take `CC1(C)CC(=O)C(c2c(-c3ccccc3)[nH]c3[nH]c(=S)[nH]c(=O)c23)=C(O)C1`: the growth is 100% (inactive).

On to `CCCCCCCCSC1=CC(=O)C(OC)=C(OC)C1=O`, for which the growth is 65.5% (inactive).

`O=C(/C=C/c1cccc(Br)c1)c1ccccc1`: the growth was 87.5% (inactive).

Consider `Cc1nc2sc(C(=O)Nc3cccc4c3OCCO4)c(N)c2cc1C(C)O` (stereo not given), for which the growth was -4.54% (active).

With `C=C(CN1CCN(c2cccc(C(F)(F)F)n2)CC1)c1ccc(C(=O)Nc2ccccc2N)cc1`, the growth is 35.6% (inactive).

In the case of `CC/C=C\C[C@H](O)C/C=C1/C(=O)C=C[C@@H]1C/C=C\CCCC(=O)OC(C)C`, the growth was 77.7% (inactive).

As for `Cc1ccc2c(c1)C(=O)/C(=C/c1ccc(OCC(=O)c3ccccc3)cc1)O2`, the growth was 98.3% (inactive).

On to `COc1ccc(-c2cc(-c3ccc(N(C)C)cc3)nc(NC(=O)c3ccncc3)n2)cc1`, for which the growth was 76.5% (inactive).

In the case of `Cc1cc(Nc2nc(N3CCN(C)CC3)nc3ccccc23)n[nH]1`, the growth was 16.9% (inactive).

For `COc1ccc2nc3cc(Cl)ccc3c(N3CCN(c4nccc(NCc5ccccc5)n4)CC3)c2c1`, the growth is 28.8% (inactive).

Consider `COC(=O)C12C3C(=O)N(c4ccc(OC)cc4)C(=O)C3C(c3cn(-c4ccccc4)nc3C)N1[C@H](c1cn(-c3ccccc3)nc1C)[C@@H]1C(=O)N(c3ccc(OC)cc3)C(=O)[C@@H]12` (stereo not given in full), for which the growth is 89.4% (inactive).

Turning to `CCOC(=O)/C=C/c1ccc(C(=O)OCC)[nH]1`, the growth was 49.8% (inactive).
